Where “and” joins values, the source holds several entries; their conditions need not be identical. Equal values may be shown once.
How the values were obtained:
Test in all cases: growth inhibition (% activity, log2 RLU normalised to DMSO / staurosporine); higher = more growth inhibition
Settings in all cases: 33 µM
[1] = tested on: DIPGX29 (H3.3 K27M diffuse intrinsic pontine glioma line)
Outline: (§1)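 The growth-inhibition value comes from CellTiter-Glo luminescence, log2-transformed, normalised per plate to % activity between solvent and positive control wells, and taken as the median over replicates. Treatment of pHGG cell lines and H9-derived neural stem cells with approved drugs was at a single final concentration of about 33 μM, in triplicate, for 7 days at 37 °C, 5% CO2.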

[2] = tested on: DIPGX37 (H3.3 K27M diffuse intrinsic pontine glioma line)
Outline: as §1

[3] = tested on: DIPGX7 (H3.3 K27M diffuse intrinsic pontine glioma line)
Outline: as §1

[4] = tested on: DIPGX9 (diffuse intrinsic pontine glioma line)
Outline: as §1

[5] = tested on: HGGX39 (paediatric high-grade glioma line)
Outline: as §1

[6] = tested on: HGGX6 (H3.3 G34R paediatric high-grade glioma line)
Outline: as §1

[7] = tested on: HNSC
Outline: as §1

[8] = tested on: SUDIPGIV (diffuse intrinsic pontine glioma line)
Outline: as §1

[9] = tested on: SUDIPGVI (diffuse intrinsic pontine glioma line)
Outline: as §1

[10] = tested on: SUDIPGXIII (diffuse intrinsic pontine glioma line)
Outline: as §1

| SMILES | growth inhibition [1] | growth inhibition [2] | growth inhibition [3] | growth inhibition [4] | growth inhibition [5] | growth inhibition [6] | growth inhibition [7] | growth inhibition [8] | growth inhibition [9] | growth inhibition [10] |
| --- | --- | --- | --- | --- | --- | --- | --- | --- | --- | --- |
| C[C@@H](Oc1cc(-c2cnn(C3CCNCC3)c2)cnc1N)c1c(Cl)ccc(F)c1Cl | 26.5% | 7.08% | 9.03% | 10.8% | 16.1% | 13.5% | 54.5% | 6.53% | 17.5% | 1.64% |
| CN(C)CCCN1c2ccccc2Sc2ccc(C(F)(F)F)cc21 | 1.07% | 1.48% | 0.326% | 0.717% | 3.34% | 0.498% | -0.762% | 2.79% | 0.329% | -5.35% |
| COC(=O)C1=C(C)NC(C)=C(C(=O)OC(C)C)C1c1cccc2nonc12 (stereo not given) | -2.46% | -3.83% | 1.18% | -3.89% | -6.2% | -4.5% | -4.73% | -4.11% | -12.6% | 3.66% |
| C[C@@H]1C[C@H]2[C@@H]3C[C@H](F)C4=CC(=O)C=C[C@]4(C)[C@@]3(F)[C@@H](O)C[C@]2(C)[C@@]1(O)C(=O)CO | 2.44% | 5.42% | 0.269% | 4.89% | 3.56% | -0.761% | 5.26% | -0.633% | 0.461% | -1.67% |
| C[C@]12CC[C@@H]3c4ccc(O)cc4CC[C@H]3[C@@H]1CCC2=O | 0.142% | 1.98% | 2.55% | 1.67% | 3.84% | 0.36% | 1.29% | 1.87% | 0.844% | -0.509% |
| Cc1ccc(NC(=O)c2ccc(CN3CCN(C)CC3)cc2)cc1Nc1nc(-c2cccnc2)cs1 | 8.55% | 4.57% | 8.77% | 6.79% | 15.1% | 9.96% | 9.74% | 7.78% | 9.06% | 2.08% |
| Cc1ccc(C)c(OCCCC(C)(C)C(=O)O)c1 | -0.441% | -0.0995% | 0.0111% | 0.88% | 0.357% | -0.472% | -1.45% | -0.859% | 0.864% | 0.0955% |
| c1cnc2cc3c(cc2n1)[C@@H]1CNC[C@H]3C1 | 1.18% | -2.8% | 1.78% | 0.684% | 0.561% | 1.15% | 0.349% | -0.44% | -0.35% | -1.07% |
| Nc1nc(Cl)nc2c1ncn2[C@H]1C[C@H](O)[C@@H](CO)O1 | 18.6% | 8.52% | 14.4% | 39.6% | 16.4% | 14.2% | 55.2% | 41.7% | 5.86% | 17% |
| O=C(NCCO[N+](=O)[O-])c1cccnc1 | -0.0278% | 2.96% | 1.16% | 1.21% | 0.669% | -4.02% | 46.8% | 0.797% | 1.67% | -0.184% |
| CCCCCCCCCCCCCCCCCCCCCCO | 0.193% | 0.0924% | -0.407% | 0.0399% | -0.179% | 0.445% | 1.03% | -1.18% | 1.92% | 1.68% |
| COc1cc(NS(=O)(=O)c2ccc(N)cc2)nc(OC)n1 | 1.59% | 1.08% | 2.92% | 1.55% | 1.71% | 2.67% | 1.56% | 0.337% | 2.95% | -1.53% |
| CCOC(=O)C1=C(C)NC(C)=C(C(=O)OC)C1c1cccc(Cl)c1Cl (stereo not given) | 2.2% | 0.16% | 2.82% | 2.94% | 6.84% | -1.45% | 5.27% | 3.57% | 1.79% | -2.05% |
| CC(=O)N[C@@H](CS)C(=O)O | -0.541% | 1.66% | 0.31% | -0.364% | -0.994% | -2.9% | 1.29% | 0.64% | 0.65% | 0.374% |
| CC(CN(C)C)CN1c2ccccc2CCc2ccccc21 (stereo not given) | -1.45% | -0.198% | -0.333% | -0.216% | 4.41% | -2.56% | 3.02% | 1.48% | 0.808% | -0.414% |
| CC(=O)OCC(=O)[C@@]1(O)[C@H](C)C[C@H]2[C@@H]3CCC4=CC(=O)C=C[C@]4(C)[C@@]3(F)[C@@H](O)C[C@@]21C | 6.47% | 3.67% | 1.89% | 6.29% | 6.91% | 5.01% | 2.34% | 5.88% | 3.94% | 1.28% |
| C[C@H]1NC(=O)NC1=O | -0.365% | 0.903% | -1.69% | -0.744% | -0.268% | 0.316% | -0.248% | -0.465% | 1.41% | 0.834% |
| Nc1nc(N)c2nc(-c3ccccc3)c(N)nc2n1 | 5.33% | 1.67% | 1.42% | 1.23% | 3.58% | 1.3% | 3.87% | 3.03% | 5.65% | 0.714% |
| NC(CO)(CO)CO | 0.378% | 1.73% | 0.549% | 1.18% | 1.76% | 0.412% | 0.671% | 1.48% | 2.52% | 0.677% |
| Nc1ccc(S(=O)(=O)Nc2nccs2)cc1 | -2.53% | -1.47% | -1.25% | -0.733% | -2.1% | -3.04% | 5.4% | -1.7% | -2.69% | 0.0367% |
| Nc1nc(=O)[nH]cc1F | 1.91% | 1.71% | 2.65% | 3.09% | 1.88% | 1.43% | 1.22% | 0.252% | 2.66% | -3.23% |
| CCOCC(O)COc1ccc(NC(=O)CC[S+](C)C)cc1 (stereo not given) | -1.2% | -0.984% | -0.388% | 0.757% | -1.5% | -2.39% | -2.31% | -1.12% | -0.872% | 0.764% |

| SMILES | growth inhibition [1] | growth inhibition [2] | growth inhibition [3] | growth inhibition [4] | growth inhibition [5] | growth inhibition [6] | growth inhibition [7] | growth inhibition [8] | growth inhibition [9] | growth inhibition [10] |
| --- | --- | --- | --- | --- | --- | --- | --- | --- | --- | --- |
| CCN(CC)CCOC(=O)c1ccc(N)cc1 | 1.14% | -1.44% | 2.21% | 1.17% | 3.11% | 0.874% | 2.07% | 1.58% | 1.31% | 0.856% |
| O=C(C1CCCCC1)N1CC(=O)N2CCc3ccccc3C2C1 (stereo not given) | 0.382% | 3.23% | 1.04% | 1.99% | 2.3% | 0.441% | 3.24% | -1.19% | 3.33% | -0.635% |
| CCOc1nc2cccc(C(=O)O)c2n1Cc1ccc(-c2ccccc2-c2nnn[nH]2)cc1 | 0.354% | -0.496% | 0.489% | -0.089% | 0.622% | 1.65% | 1.93% | -0.153% | 0.98% | -0.345% |
| CNNCc1ccc(C(=O)NC(C)C)cc1 | 2.14% | -0.517% | 2.87% | 1.95% | 3.29% | 0.0869% | 6.38% | -0.464% | 2.55% | -0.216% |
| Cc1cc2c(s1)Nc1ccccc1N=C2N1CCN(C)CC1 | 1.66% | 3.63% | 1.48% | 2.04% | 4.5% | 0.504% | 3.31% | 3.12% | 3.75% | -0.29% |
| C=C1CC[C@H](O)C/C1=C/C=C1\CCC[C@]2(C)[C@@H]([C@H](C)/C=C/[C@H](C)C(C)C)CC[C@@H]12 | 3.21% | 5.04% | 5.34% | 3.65% | 7.46% | 4.35% | 9.22% | 3.53% | 4.49% | 0.866% |
| C[C@]12CC[C@@H]3c4ccc(O)cc4CC[C@H]3[C@@H]1CC[C@@H]2O | -1.16% | 1.54% | -0.611% | -0.154% | 0.663% | 2.45% | -4.69% | -0.561% | -3.66% | 1.49% |
| CCOC(=O)[C@H](CCc1ccccc1)N[C@@H](C)C(=O)N1Cc2cc(OC)c(OC)cc2C[C@H]1C(=O)O | -2.18% | -2.28% | -0.52% | -1.23% | -1.86% | -4.51% | 12.2% | -0.334% | -11% | 1.38% |
| C=CCNC(N)=S | -0.199% | 0.393% | -0.932% | -0.168% | 1.56% | 1.43% | -1.32% | -1.24% | -2.19% | -0.232% |
| CC[C@]1(O)C[C@@H]2CN(CCc3c([nH]c4ccccc34)[C@@](C(=O)OC)(c3cc4c(cc3OC)N(C)[C@H]3[C@@](O)(C(=O)OC)[C@H](OC(C)=O)[C@]5(CC)C=CCN6CC[C@]43[C@@H]65)C2)C1 | 13% | 14% | 13.2% | 22% | 17.1% | 11.5% | 55.5% | 32% | 16.1% | 18.3% |
| CC(C)C[C@H](NC(=O)[C@H](O)[C@H](N)Cc1ccccc1)C(=O)O | 1.26% | 0.0198% | 0.163% | -1% | -2.32% | 1.9% | 0.429% | -2.58% | 0.754% | 0.189% |
| CC1=CC(=O)c2ccccc2C1=O | 2.41% | 0.293% | 3.47% | 2.26% | 1.01% | 2.5% | 42.7% | 1.4% | 4.19% | -2.13% |
| CCCC(CCC)C(=O)O | -0.377% and 2.62% | 2.62% and 1.47% | 0.168% and 0.662% | -1.7% and -0.864% | 1.15% and -1.14% | -4.05% and -2.44% | 2.37% and 0.244% | 1.52% and 0.0625% | 0.818% and -1.61% | 0.746% and 0.431% |
| Nc1nc2n[nH]nc2c(=O)[nH]1 | 14.5% | 13.2% | 14.4% | 22.6% | 17.5% | 13.7% | 56.2% | 32.2% | 1.16% | 1.25% |
| OC(CCN1CCCCC1)(c1ccccc1)C1CC2C=CC1C2 (stereo not given) | -0.000402% | -2.1% | 1.09% | -1.44% | -1.06% | -1.38% | 0.31% | -2.82% | -4.33% | 1% |
| COC(=O)C1=CO[C@@H](O)[C@@H]2C(CO)=CC[C@H]12 | -0.243% | 2.53% | -0.199% | 2.66% | -0.158% | 2.23% | -1.1% | -0.3% | -0.83% | 1.32% |
| O=C(CCCCCCC(=O)Nc1ccccc1)NO | 46.8% | 23.9% | 51.7% | 49.5% | 18.5% | 33.7% | 70.6% | 44.9% | 38.5% | 28% |
| N#CC[C@H](C1CCCC1)n1cc(-c2ncnc3[nH]ccc23)cn1 | -0.711% | -0.293% | 0.591% | -1.04% | 1.2% | -0.228% | -3.15% | -1.09% | 1.18% | -0.858% |
| CCC[C@@H]1C[C@@H](C(=O)N[C@@H]([C@H]2O[C@H](SC)[C@H](OP(=O)(O)O)[C@@H](O)[C@H]2O)[C@H](C)Cl)N(C)C1 | -4.37% | -1.53% | -1.72% | -1.01% | -2.23% | -2.46% | 3.42% | -1.74% | -2.75% | 0.327% |
| O=S(=O)(O)NC1CCCCC1 | 0.811% | 0.93% | 1.03% | 0.594% | 2.81% | 1.56% | 0.385% | 0.0436% | 0.0298% | -1.99% |
| CCn1cc(C(=O)O)c(=O)c2cc(F)c(N3CCNCC3)nc21 | -0.406% | 0.315% | -0.279% | -2.11% | 0.108% | -1.99% | 2.46% | 0.478% | 0.763% | 0.429% |

— the supplement of paper PMC8253809
